Compound activity deposited in PubChem by National Center for Advancing Translational Sciences (NCATS).
In the library only some 5% were active in any assay of this set; here they are far more common.
TSHR agonist: agonists of human thyroid stimulating hormone receptor | P16473 | HEK293-CNG-TSHR cells (CNG channel as cAMP sensor), membrane potential dye, cAMP | Potency, µM (highest dose often 57.1 µM), usual class: activators | actives 0.48% (n = 73,000); active = well fitted activation curve with a large enough effect in the main read-out, with a control signal flat, not every such curve was filed as active; inconclusive = small, poorly fitted or top-dose-only effect, or a change in a side signal; inactive = no such curve, though single readings can be large or run the other way; reference of the percent scale not stated here;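 note: the control signal comes from parental cells without the receptor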
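HEK 293 cells stably expressing TSHR and a cAMP-gated CNG channel; parental CNG-only cells as counterscreen. Cells preloaded 60 min with membrane potential dye plus 100 uM RO 20-1724, then compound 30 min; fluorescence read at 590 nm.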
CRE-bla Fsk: modulators of forskolin-stimulated CRE signaling in CHO cells; CHO CRE-bla reporter (cAMP response element driving beta-lactamase), forskolin EC10, beta-lactamase ratio; actives 2.5% (n = 71,000); Potency, µM (doses to about 38.2 µM), usual class: activators; active = well fitted activation curve with a large enough effect in the signal ratio, with a control signal flat, not every such curve was filed as active; inconclusive = small, poorly fitted or top-dose-only effect, or effect the other way, or a change in a side signal; the % refers to the signal ratio
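Modulation of forskolin-driven signalling is measured in CHO cells carrying a CRE-controlled beta-lactamase reporter. Cells are stimulated with EC10 NKH 477 in the presence of titrated compound for 3 h at 37 °C, then loaded with CCF4 for 2 h at room temperature.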
HEK293 cAMP ctrl: counter-screen for TSHR agonists: cAMP increase in parental HEK293; parental HEK293 CNG cAMP sensor, membrane potential fluorescence; Potency, µM (top dose mostly 57.1 µM), most hits filed as activators; actives 2.5% (n = 73,000); AID 938; note: nearly all actives have a fitted effect of over 55% in size
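Counterscreen for endogenous-receptor signalling: CNG-channel HEK 293 cells report cAMP rise by membrane depolarization. After 60 min dye equilibration with 100 uM RO 20-1724, compounds incubated 30 min before bottom-read fluorescence at 590 nm.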
Casp1 inh: allosteric or competitive inhibitors of human caspase-1; Caspase-1 enzyme, Ac-WEHD-AFC fluorogenic rate; Potency, µM (top dose mostly 57.5 µM), most hits filed as inhibitors; actives 0.03% (n = 75,000); P29466
USP2a inh: blocks human ubiquitin-specific protease USP2a. AID 927. Potency, µM (series often up to 38.3 µM), usual class: inhibitors. USP2a enzymatic assay, qHTS inhibition. actives 0.1% (n = 60,000). O75604; note: nearly all actives have a fitted effect of over 60% in size
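20 nM USP2 core + cpd, 30 min RT; add 20 nM Ub-PLA2/20 uM NBD C6-HPC; read Ex460/Em535 at 0 h and 2.5 h. Normalized to NEM; qHTS curve fit/classification.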
Caspase-7 inhib: caspase-7 (human) inhibition, allosteric or competitive | P55210 | recombinant caspase-7, Ac-DEVD-AFC fluorescence rate | Potency, µM (titrated, usually from 57.5 µM), usual class: inhibitors | actives 0.02% (n = 75,000); active = well fitted inhibition curve with a large enough effect in the main read-out, with a control signal flat, not every such curve was filed as active; inconclusive = small, poorly fitted or top-dose-only effect, or a change in a side signal
Large screens that a line does not name were inactive. Unless noted, calls come from the whole dose curve; as a rule, active = well fitted curve in the direction sought with a large enough effect; inconclusive = small, poorly fitted or top-dose-only effect, or another doubt; inactive = no such curve, though single readings can be large; an effect the other way counts as inactive or inconclusive.

C[C@H](CCC(=O)NN)[C@@H]1CC[C@@H]2[C@H]3CC[C@H]4C[C@@H](O)CC[C@@]4(C)[C@@H]3CC[C@]21C	none (no result: USP2a inh)
CCOC(=O)Nc1ccc2c(c1)N(C(=O)N(CC)CC)c1ccccc1CC2	TSHR agonist 3.16µM, CRE-bla Fsk inconclusive
CC(=O)Nc1nonc1-c1nc2ccccc2n1CC1CC1	TSHR agonist inconclusive, HEK293 cAMP ctrl inconclusive
O=C(c1cccc(C(=O)N2CCN(Cc3ccccc3)CC2)c1)N1CCN(Cc2ccccc2)CC1	TSHR agonist inconclusive, HEK293 cAMP ctrl 1.26µM (no result: USP2a inh)
O=C(C1CC1)N1CCc2cc(Br)cc(S(=O)(=O)NCC3COc4ccccc4O3)c21 (stereo unspecified)	TSHR agonist inconclusive, HEK293 cAMP ctrl 15.8µM
COc1ccccc1CNc1ncncc1-c1ccccc1OC	TSHR agonist inconclusive, HEK293 cAMP ctrl 10µM
COc1ccccc1-c1ccc2ncnc(N(C)Cc3ccco3)c2c1	TSHR agonist inconclusive, CRE-bla Fsk inconclusive, HEK293 cAMP ctrl 3.16µM
CN(C)C(=O)c1ccc(-c2cc(-n3ccnc3)ncn2)cc1	none
COc1ccc2c(c1)CN([C@H](C)[C@@H]1CC[C@@H]3[C@H]4CC[C@H]5C[C@@H](O)CC[C@@]5(C)[C@H]4CC[C@]31C)CO2	none (no result: USP2a inh)
NC(N)=N/N=C\c1ccc(O)c(C(=O)O)c1	none (no result: USP2a inh)
CC1CCCC(NC(=O)COC(=O)Cc2cn3ccsc3n2)C1C (stereo unspecified)	TSHR agonist inconclusive, HEK293 cAMP ctrl 32µM
CCOCC(=O)Nc1c(C(=O)OCC)oc2ccccc12	TSHR agonist inconclusive, CRE-bla Fsk 10µM, HEK293 cAMP ctrl inconclusive
Cc1ccc2c(c1)N(CCC(=O)NC1CC1)C(=O)C(C)O2 (stereo unspecified)	none
COc1cccc(-n2nnc3c(=O)n(Cc4ccccc4F)cnc32)c1	TSHR agonist inconclusive, CRE-bla Fsk 13µM, HEK293 cAMP ctrl 25µM
O=C1C=C[C@@H](O)[C@H]2[C@@H]3C(=O)N(Cc4ccccc4)C(=O)[C@@H]3CC[C@H]12	none (no result: CRE-bla Fsk, USP2a inh)
Fc1ccc(Nc2nc(-c3cccnc3)nc3ccccc23)cc1	CRE-bla Fsk 10µM (no result: TSHR agonist)
CCc1c(C)c2cc(Cl)c(O)c(CN(CC)CC)c2oc1=O	CRE-bla Fsk 10µM, Caspase-7 inhib inconclusive (no result: Casp1 inh)
Clc1ccc2c(N3CCC(CCC4CCN(c5ncnc6cc(Cl)ccc56)CC4)CC3)ncnc2c1	none (no result: USP2a inh)
C(CCc1nnc2c(n1)CCCC2)Cc1nnc2c(n1)CCCC2	none (no result: USP2a inh)
COc1ccc(C2CC(C(F)(F)F)n3ncc(C(=O)NCc4cccnc4)c3N2)cc1OC (stereo unspecified)	CRE-bla Fsk 12.6µM
Cc1ccc(-c2cc(C(F)(F)F)n3ncc(C(=O)N4CCN(C)CC4)c3n2)cc1	CRE-bla Fsk inconclusive
CCOC(=O)c1ccccc1NC(=O)Cn1c(-c2nonc2N)nc2ccccc21	TSHR agonist inconclusive, CRE-bla Fsk 2µM, HEK293 cAMP ctrl 25µM
O=C(O)c1ccc(SSc2ccc(C(=O)O)cn2)nc1	CRE-bla Fsk inconclusive (no result: USP2a inh)
CCOC(=O)c1[nH]c(COC(=O)CCCOc2ccccc2)c(C(=O)OCC)c1C	TSHR agonist inconclusive, CRE-bla Fsk 13µM, HEK293 cAMP ctrl inconclusive, Casp1 inh inconclusive
[O-][N+]1(CC[N+]2([O-])CCCCC2)CCCCC1	none (no result: USP2a inh)
COc1ccc(CCNc2nnc(Sc3nnnn3-c3ccccc3)s2)cc1OC	CRE-bla Fsk 10µM
O=C1CCC(c2ccccc2)=NN1c1nc2ccccc2s1	none (no result: USP2a inh)
CC1Cc2nc(SCC(=O)NCc3ccco3)n(Cc3ccccc3)c(=O)c2S1 (stereo unspecified)	TSHR agonist inconclusive, CRE-bla Fsk 10µM, HEK293 cAMP ctrl inconclusive (no result: USP2a inh)
COCCN(CCOC)c1nc(C)nc2c1nc(-c1ccccc1)n2CCN1CCOCC1	TSHR agonist inconclusive, CRE-bla Fsk 12.6µM, HEK293 cAMP ctrl inconclusive (no result: USP2a inh)
Cc1ccc(-c2nc(=S)c3c(n2Cc2ccco2)CCCC3)cc1	TSHR agonist inconclusive, HEK293 cAMP ctrl 2.51µM (no result: CRE-bla Fsk, USP2a inh)
CCCNC(=O)Cc1cc(=O)[nH]c(=O)[nH]1	TSHR agonist inconclusive, CRE-bla Fsk 2µM, HEK293 cAMP ctrl inconclusive (no result: USP2a inh)
COC(=O)C/C=C\[C@@H](C)[C@@H](/C=N\OCC[C@@H]1C=C[C@H](OC(C)=O)[C@H](COC(C)=O)O1)OC	none (no result: CRE-bla Fsk, USP2a inh)
O=C1Cc2ccccc2C(=O)N1CCc1ccccc1	Casp1 inh 5.01µM, Caspase-7 inhib 6.31µM (no result: USP2a inh)
O=C(NC1CCCCC1)c1ccc(Cc2nc3ccccc3[nH]2)cc1	none (no result: CRE-bla Fsk, USP2a inh)
CC(C)=CCC/C(C)=C/COc1c2ccoc2cc2oc(=O)ccc12	TSHR agonist inconclusive, CRE-bla Fsk inconclusive, HEK293 cAMP ctrl 12.6µM (no result: Casp1 inh, USP2a inh, Caspase-7 inhib)
CCOC(=O)c1oc2ccccc2c1NC(=O)c1cc(OC)cc(OC)c1	TSHR agonist inconclusive, CRE-bla Fsk 10µM, HEK293 cAMP ctrl inconclusive
Cc1cccc(N2CCN(c3nnnn3-c3ccccc3)CC2C)c1 (stereo unspecified)	TSHR agonist inconclusive, HEK293 cAMP ctrl 25.1µM
CC1=C(C)CC(c2ccccc2)C(C(=O)c2ccccc2O)C1 (stereo unspecified)	none (no result: CRE-bla Fsk, USP2a inh)
N[C@@H](Cc1c[nH]c2ccc([N+](=O)[O-])cc12)C(=O)O	none (no result: USP2a inh)
CC(=O)c1c(C(C)=O)c(C)n(NC(=O)c2cccnc2)c1C	TSHR agonist inconclusive, CRE-bla Fsk inconclusive, HEK293 cAMP ctrl 3.98µM
Cn1c(CNc2ccccn2)c(C#N)c2ccccc21	none
CCOc1ccc(-c2nc(CSc3nncs3)cs2)cc1OC	CRE-bla Fsk 5µM
CCOC(=O)c1c(CN2CCCCC2)n(C)c2cc(Br)c(OC)cc12	TSHR agonist inconclusive, CRE-bla Fsk 10µM, HEK293 cAMP ctrl inconclusive
O=S(=O)(CCc1nnc(-c2ccccc2)o1)c1ccc2ccccc2c1	none
